Here are results for 21 molecules from PubChem BioAssay (NCATS).

A number with no mark means an inactive call. Inconclusive results are not listed. The source made the active and inactive calls. Unless noted, the call rests on the fitted dose curve; in most records, active means well fitted curve in the direction sought with a large enough effect; inconclusive means small, poorly fitted or top-dose-only effect, or another doubt; inactive means no such curve, though single readings can be large; an effect the other way counts as inactive or inconclusive.

Test [1] can be described thus: qHTS to identify inhibitors of the type 1 interferon - major histocompatibility complex class I in skeletal muscle: primary screen against the NCATS Mechanism Interrogation Plate v5.0 (MIPE) Libary (AID 1347411).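 Further: plate controls were vehicle for no effect and reference inhibitor for full effect; nearly all actives have a fitted effect of over 65% in size.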 An outline of the steps:
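HLA-B HiBit myoblasts, dexamethasone-free medium + 4 ng/ml IFN-b, 24 h compound, 11-pt 1:3 from 46 uM final. Readout: Nano-Glo HiBiT lytic luminescence after 10 min lysis, RT.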
For orientation: In qHTS, concentration-response curves come from the screen itself.

For test [2], the target named is Protein phosphatase 1D (Homo sapiens) (UniProt O15297). Put plainly: RapidFire Mass Spectrometry qHTS Assay for Modulators of WT P53-Induced Phosphatase 1 (WIP1) (AID 1347424).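 Further: series mostly up to about 63 µM; plate controls were DMSO wells for no effect and GSK830371 inhibitor control at 10 µM for full effect.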 The essentials: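 RapidFire MS readout of dephosphorylated VEPPL-S-QETFS product, with 1 uM isotope-labelled peptide standard. Reaction: 10 nM WIP1, 2 uM phosphopeptide substrate, 5 min, room temperature, after 1 h compound preincubation; stopped with 0.5% formic acid.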
Chain of Protein phosphatase 1D (Homo sapiens) (O15297 whole entry, looked up): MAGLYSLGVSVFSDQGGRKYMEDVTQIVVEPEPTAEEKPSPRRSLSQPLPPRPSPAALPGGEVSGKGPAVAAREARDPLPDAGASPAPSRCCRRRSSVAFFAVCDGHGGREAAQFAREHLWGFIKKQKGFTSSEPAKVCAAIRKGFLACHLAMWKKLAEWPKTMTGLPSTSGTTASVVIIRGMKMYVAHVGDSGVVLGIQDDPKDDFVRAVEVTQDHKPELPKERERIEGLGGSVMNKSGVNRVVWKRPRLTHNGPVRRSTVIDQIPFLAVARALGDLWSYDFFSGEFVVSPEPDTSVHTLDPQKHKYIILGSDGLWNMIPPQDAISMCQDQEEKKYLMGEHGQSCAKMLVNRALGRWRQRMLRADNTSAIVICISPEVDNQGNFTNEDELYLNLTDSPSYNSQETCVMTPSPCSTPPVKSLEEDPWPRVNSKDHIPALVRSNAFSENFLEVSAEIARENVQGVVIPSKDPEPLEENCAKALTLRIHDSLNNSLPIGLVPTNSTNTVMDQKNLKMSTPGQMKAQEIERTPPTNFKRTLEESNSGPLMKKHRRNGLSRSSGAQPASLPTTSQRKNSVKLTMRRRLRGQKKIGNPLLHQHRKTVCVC

The target is the same in test [3]. Put plainly: Rhodamine-PBP qHTS Assay for Modulators of WT P53-Induced Phosphatase 1 (WIP1) (AID 1347425). Further: % of control where 0% means no effect. The essentials:
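The read-out is the change in Rhodamine-PBP fluorescence (f1 - f0, ex 525/em 598 nm) as Pi is released, read each minute for 11 min. Final reaction: 5 nM WIP1, 10 uM phosphopeptide VEPPL-pS-QETFS, 10 uM Rh-PBP, 50 mM Tris-HCl pH 7.5, 30 mM MgCl2. Compound was preincubated with enzyme for 1 hour at room temperature.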

Test [4] can be described thus: Validation qHTS assay for inhibitors of Activation Induced Cytidine Deaminase (AID): UDG Counterscreen signal (AID 1347427). Further: 0% is about no effect. The essentials:
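Fluorescence at 560 nm excitation, 665 nm emission reports UDG signal after 250 mM NaOH (2x) addition and 30 min. Enzymes (AID 1 uM, UDG 2 U/mL, at 4/3x) preincubated 10 min with compound, then 4 h with 4x 250 nM DJC20/DJC23 substrate at room temperature.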

Test [5] addresses Single-stranded DNA cytosine deaminase (Homo sapiens) (UniProt Q9GZX7). Put plainly: Validation qHTS assay for inhibitors of Activation Induced Cytidine Deaminase (AID): AID signal (AID 1347429). Further: on the % scale 0 is the no-effect control and ±100 the full control effect. The essentials: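 AID+UDG coupled FRET deamination; cpds up to 114 uM final; DJC20/DJC23 substrate, 4 hr RT; NaOH stop, 30 min RT; read Ex 540/Em 590.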
Test [6] is described as follows: Primary qHTS for inhibitors of La Crosse Virus (LACV) - induced cell death in SH-SY5Y cells (AID 1508616).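 Further: top concentration of the series differs between compounds; 0% = infected DMSO wells and 100% = uninfected DMSO wells; higher means more rescue of cells from virus-induced death.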 An outline of the steps:
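Cytopathicity rescue screen: compounds pinned onto SH-SY5Y cells, which are then infected with LACV (MOI 0.01) and held 6 days at 37C. Percent activity is scaled between infected DMSO control and uninfected DMSO control.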

In test [7] the target is Calcium and integrin-binding protein 1 (Homo sapiens) (UniProt Q99828). Put plainly: Primary qHTS for Identification of Calcium Integrin Binding Protein 1 (CIB1) Competitor (AID 1508620). Further: top concentration of the series differs between compounds; on the % scale 0 is the no-effect control and ±100 the full control effect. An outline of the steps: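 Fluorescence polarization competition: GST-tagged CIB1 (1 uM final) preincubated with compound 15 min at room temperature, then FITC-labelled alphaIIb peptide (100 nM final) added. After 15 min at room temperature, polarization read at Ex 480/Em 540.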
Chain of Calcium and integrin-binding protein 1 (Homo sapiens) (Q99828 whole entry, looked up): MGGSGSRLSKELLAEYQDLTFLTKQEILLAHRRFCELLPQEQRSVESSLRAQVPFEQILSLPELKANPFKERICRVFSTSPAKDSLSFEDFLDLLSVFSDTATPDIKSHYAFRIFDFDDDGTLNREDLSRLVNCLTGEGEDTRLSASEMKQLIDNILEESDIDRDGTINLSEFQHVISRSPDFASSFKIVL

The nature of test [8]: Primary qHTS for small molecule stabilizers of the endoplasmic reticulum resident proteome: Secreted ER Calcium Modulated Protein (SERCaMP) assay (AID 1508630). Further: on the % scale 0 is the no-effect control and ±100 the full control effect. An outline of the steps:
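The SH-SY5Y reporter protocol was run at 3 concentrations up to 38.3 uM (primary) or 11 concentrations (follow-up): 16 h compound, 100 nM thapsigargin for 4 h, then extracellular luciferase luminescence.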

Test [9] in a line: qHTS for inhibitors of adenylyl cyclases using a fission yeast platform: a pilot screen against the NCATS LOPAC library (AID 1347410).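 Further: plate controls were DMSO vehicle for no effect and DPI positive control for full effect.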 An outline of the steps: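 GFP from fbp1-GFP reporter, read by Acumen laser cytometry, indicates AC inhibition in fission yeast expressing AC9, GNAS and PDE4D2. Cells grown 18 h in the dark at 30C with compounds, final up to 57 uM.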
Test [10] in a line: Primary qHTS for inhibitors of SARS-S pseudo-typed particle cell entry (AID 1479145; calls by dose curve; further: nearly all actives have a fitted effect of over 45% in size; further: potency means the concentration at half of the fitted maximal effect).
Test [11] in a line: Primary qHTS for Huh7 cytotoxicity: counterscreen for inhibitors of MERS-S pseudotyped particle cell entry (AID 1479147; calls by dose curve).
Test [12] is described as follows: Primary qHTS for inhibitors of MERS-S pseudo-typed particle cell entry (AID 1479149; calls by dose curve; further: nearly all actives have a fitted effect of over 60% in size).
Test [13] in a line: Primary qHTS for Vero E6 cytotoxicity: counterscreen for inhibitors of SARS-S pseudo-typed particle cell entry (AID 1479150; calls by dose curve).
Test [14] deals with Calcium and integrin-binding protein 1 (Homo sapiens) (UniProt Q99828). Put plainly: Validation qHTS for Identification of Calcium Integrin Binding protein 1 (CIB1) Competitor (AID 1508618). Further: on the % scale 0 is the no-effect control and ±100 the full control effect. An outline of the steps: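 CIB1-GST (1 uM final) incubated 15 min at room temperature with compounds (up to 114 uM), then FITC-labelled alphaIIb peptide (100 nM) added. FP read (Ex 480/Em 540) after 15 min, pH 7.4 buffer containing 5 mM CaCl2.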

Test [15] is described as follows: Counterscreen qHTS for small molecule stabilizers of the endoplasmic reticulum resident proteome: GLuc-NoTag assay (AID 1508627). Further: potency means the concentration at half of the fitted maximal effect. The essentials: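 Counterscreen line: SH-SY5Y-GLuc-NoTag. Seed, 5 h; compound, 19 h; thapsigargin 100 nM, 4 h; 37C/5% CO2. Readout: secreted GLuc luminescence, coelenterazine 0.07x final, no lysis.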
(In general: Counterscreens check selectivity or assay interference.)

Chain of Single-stranded DNA cytosine deaminase (Homo sapiens) (Q9GZX7 whole entry, looked up): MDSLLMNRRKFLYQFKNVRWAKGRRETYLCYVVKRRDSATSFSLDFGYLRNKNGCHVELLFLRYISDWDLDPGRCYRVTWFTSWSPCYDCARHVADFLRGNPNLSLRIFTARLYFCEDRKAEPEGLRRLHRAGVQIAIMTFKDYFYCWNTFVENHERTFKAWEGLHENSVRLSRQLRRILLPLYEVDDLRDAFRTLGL

Regarding `C[C@]12CCC(=O)C(O)=C1CC[C@@H]1[C@@H]2CC[C@]2(C)C(=O)CC[C@@H]12`, the Potency entry in [1], in [2], in test [6] and in test [7] was “inactive” in each case. Also, the outcome in test [3], in [4], in test [5] and in [8] was inactive.
On to `NCC(CC(=O)O)c1ccc(Cl)cc1` (centres undefined), for which the outcome in test [9], in [4], in test [5] and in test [8] was inactive. The activity change, negative = inhibition in test [2] is -7.37% [at 0.505 µM]; in test [3] it was 1.39% [at 0.575 µM]; in [10] it was -11.8% [at 0.573 µM]; in test [7], 5.6% [at 1.07 µM]. Further, the outcome in test [11], in test [12] and in [13] was “inactive [at 0.573 µM]” in each case. In addition, the Potency entry in test [6] and in [14] was “inactive” throughout.
On to `CC(C)=CCOc1c2occc2cc2ccc(=O)oc12`, for which the molecule was called inactive in test [9], in test [3], in test [4], in [5] and in test [8]. Besides, the Potency entry in test [2], in test [6], in [14] and in [7] was “inactive” each time.
As for `c1ccc(C2CC2)c(OCC2=NCCN2)c1`, the outcome in test [9], in test [3], in test [4], in test [5] and in test [8] was inactive. Also, the Potency entry in [2], in test [6], in test [14] and in test [7] was “inactive” throughout.
Consider `N#CC(C#N)=Cc1ccc(O)c(O)c1`, for which the molecule was called inactive in test [9], in test [3], in test [4] and in [5]. The Potency result in test [2], in [6], in test [14] and in test [7] was “inactive” throughout.
As to `NN=C(N)N`, the outcome in test [9], in [3], in test [4], in test [5] and in test [8] was inactive. Further, the Potency entry in test [1], in test [2], in [6], in test [14] and in test [7] was “inactive” each time.
For the molecule `COc1ccccc1N1CCNCC1`, the molecule was called inactive in test [9], in [3], in test [4], in [5] and in test [8]. In addition, the Potency entry in test [2], in test [6] and in [14] was “inactive” each time.
Regarding `COC[C@H]1OC(=O)c2coc3c2[C@@]1(C)C1=C(C3=O)C2CCC(=O)[C@@]2(C)C[C@H]1OC(C)=O` (some centres undefined), the outcome in test [9], in test [4], in test [5] and in test [8] was inactive. The Potency entry in [6] and in test [14] was “inactive” in each case.
Take `Cc1cccc(C)c1NC1=NCCCS1`: the call in [9], in test [3], in test [4], in test [5] and in [8] was inactive. The Potency entry in test [2], in [11], in [12], in test [13], in test [6] and in test [14] was “inactive” throughout. For the same molecule, the Potency result in test [7] is “inactive”.
Turning to `NCC1(CC(=O)O)CCCCC1`, the molecule was classed as inactive in test [9], in [3], in test [4], in [5] and in test [8]. In addition, the Potency result in [1], in test [2], in test [10], in test [11], in test [12] and in test [13] was “inactive” in each case. Moreover, the Potency result in test [6], in test [14] and in [7] was “inactive” each time.
As for `O=c1[nH]c2ccccc2n1CCCN1CCC(n2c(=O)[nH]c3cc(Cl)ccc32)CC1`, the outcome in test [9], in test [3], in test [4], in test [5] and in test [8] was inactive. Further, the Potency result in test [1], in [13], in test [6], in test [14] and in test [7] was “inactive” in each case.
In the case of `COc1ccc(C(CN(C)C)C2(O)CCCCC2)cc1` (centres undefined), the molecule was classed as inactive in test [9], in [3], in [4], in test [5] and in [8]. Moreover, the Potency result in test [10], in test [11], in test [12], in test [13] and in test [6] was “inactive” throughout.
As to `CCCN1CCC[C@@H]2Cc3[nH]ncc3C[C@H]21`, the outcome in [9], in test [3], in test [4], in [5] and in test [8] was inactive. Also, the Potency result in [6], in [14] and in test [7] was “inactive” in each case.
`c1ccc2c(c1)OCC(C1=NCCN1)O2` (centres undefined): the outcome in [9], in test [3], in test [4], in [5] and in [8] was inactive. Further, the Potency entry in test [6], in [14] and in [7] was “inactive” throughout.
For `CC(CCc1ccccc1)NC(C)C(O)c1ccc(O)cc1` (centres undefined), the call in [9], in test [3], in test [4] and in test [5] was inactive. For the same molecule, the Potency result in test [10], in test [12], in [13], in [6], in [14] and in test [7] was “inactive” each time.
For the molecule `N[C@@H](Cc1ccc(N(CCCl)CCCl)cc1)C(=O)O`, the Potency entry in [1], in test [2], in test [11], in [12], in [13] and in [7] was “inactive” each time. Further, the molecule was called inactive in [3] and in [8]. In addition, the Potency in test [10] was 31.6 µM (active).
For `Cn1cc(C2=C(c3cn(C4CCN(Cc5ccccn5)CC4)c4ccccc34)C(=O)NC2=O)c2ccccc21`, the Potency entry in [1], in test [2], in test [10], in [11], in test [12] and in [13] was “inactive” in each case. The Potency result in [7] was “inactive”. In addition, the call in test [3] and in test [8] was inactive.
For the molecule `Fc1ccc(C(OCCN2CCN(CCCc3ccccc3)CC2)c2ccc(F)cc2)cc1`, the molecule was called inactive in [9], in test [3], in [4], in [5] and in [8]. Moreover, the Potency result in test [2], in [6], in test [14] and in test [7] was “inactive” each time. Moreover, in test [15], the Potency was 44.7 µM (active).
For the molecule `O=C1NCN(c2ccccc2)C12CCN(CC1COc3ccccc3O1)CC2` (centres undefined), the outcome in test [9], in [3], in [4], in test [5] and in test [8] was inactive. Further, the Potency result in test [6], in [14] and in [7] was “inactive” each time.
`Cc1ncc(CNC(=O)N(CCCl)N=O)c(N)n1`: the outcome in [9], in [3], in test [4], in test [5] and in test [8] was inactive. Moreover, the Potency entry in test [2], in test [10], in test [11], in [12], in test [13] and in test [6] was “inactive” each time. The Potency result in [14] and in test [7] was “inactive” each time.
On to `NCC(O)c1ccc(O)cc1` (centres undefined), for which the outcome in [9], in test [3], in test [4], in [5] and in [8] was inactive. Also, the Potency entry in test [10], in test [11], in test [12], in test [13], in [6] and in test [14] was “inactive” throughout. Besides, the Potency entry in test [7] was “inactive”.
